# Reference: PubChem BioAssay
# Legend:
# [1] = tested on: Human papillomavirus type 1a protein E7 (residues 44-93); assay: HPV1a E7 fragment binders on microarrays, primary screen, biochemical, small-molecule microarray, residues 44-93, 635 nm fluorescence (AID 1108); conditions: small-molecule microarray binding, fluorescence 635 nm; higher = more signal;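 also: E7 fragment applied at 1 µg/mL in TBST for 1 h at 4 C; score combines spot fluorescence with its signal to noise ratio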
# [2] = modulators of HCV replicon luciferase signal, primary screen, HCV replication inhibitor project, Huh7 cells, luciferase reporter (AID 1109); conditions: 48 h, higher = more signal;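 also: huh7 hepatoma cells harbouring a luciferase neomycin HCV replicon reporter; luciferase luminescence as measure of HCV replicon replication; test concentration not given here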
# [3] = biological target: Left-right determination factor 2 (Homo sapiens) (UniProt O00292); assay: LEFTY2 binders on small-molecule microarrays, primary screen, biochemical, small-molecule microarray, 635 nm fluorescence scan (AID 1110); conditions: LEFTY2 binding, higher = more signal
# [4] = biological target: Calmodulin-1 (Homo sapiens) (UniProt P0DP23); assay: CALM1 binders on microarrays, EGTA buffer, profiling panel, biochemical, small-molecule microarray, Cy5-labelled CALM1 (AID 1111); conditions: Cy5-CALM1 binding fluorescence, higher = more signal;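 also: labelled calmodulin applied in Tris saline Tween buffer holding calcium plus EGTA and DTT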
# [5] = biological target: Calmodulin-1 (Homo sapiens) (UniProt P0DP23); assay: calcium-bound CALM1 binders on microarrays, profiling panel, artefact control for SMM control-protein annotation, biochemical, small-molecule microarray, Cy5-labelled CALM1, plus calcium (AID 1112); conditions: Cy5-CALM1 binding fluorescence, higher = more signal;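 also: score merges spot fluorescence with signal to noise from triplicate slides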
# [6] = small-molecule microarray binders of probe aWnt5a, primary screen, biochemical, biotinylated probe, 635/667 nm fluorescence (AID 1113); conditions: higher = more signal;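 also: score merges 667 nm fluorescence intensity with signal-to-noise per printed feature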
# [7] = small-molecule microarray binders of probe aShh, primary screen, biochemical, biotinylated probe, 635/667 nm fluorescence (AID 1114); conditions: higher = more signal;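 also: probe is biotin-labelled aShh protein from a stem cell growth factor screen; measures binding of labelled protein to compounds printed on the slide; score merges feature fluorescence at 667 nm with signal-to-noise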
# [8] = small-molecule microarray binders of probe aNog, primary screen, biochemical, biotinylated probe, 635/667 nm fluorescence (AID 1115); conditions: higher = more signal;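 also: probe is biotinylated aNog protein used at 0.15 µg/mL for 1 h at 4 C; z-score combines 667 nm fluorescence of each spot with its signal to noise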
# [9] = biological target: Torsin-1A-interacting protein 1 (Homo sapiens) (UniProt Q5JTV8); assay: LAP1 binders from COS7 cell lysate, primary screen, small-molecule microarray, 635/667 nm fluorescence (AID 1116); conditions: COS7-hLAP1 lysate binding, 635 nm fluorescence, higher = more signal
# [10] = biological target: Alpha-bungarotoxin (Bungarus multicinctus) (UniProt P60615); assay: alpha-bungarotoxin binders on microarray, profiling panel, artefact control for SMM control protein annotation, biochemical, small-molecule microarray, Alexa647 label, 635/667 nm fluorescence (AID 1117); conditions: alpha-BTX-A647 binding fluorescence, higher = more signal
# Alpha-bungarotoxin (Bungarus multicinctus), sequence (P60615 whole entry, looked up): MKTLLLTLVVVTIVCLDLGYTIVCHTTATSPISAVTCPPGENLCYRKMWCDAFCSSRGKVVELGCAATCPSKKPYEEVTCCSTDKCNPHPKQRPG
# Left-right determination factor 2 (Homo sapiens), sequence (O00292 whole entry, looked up): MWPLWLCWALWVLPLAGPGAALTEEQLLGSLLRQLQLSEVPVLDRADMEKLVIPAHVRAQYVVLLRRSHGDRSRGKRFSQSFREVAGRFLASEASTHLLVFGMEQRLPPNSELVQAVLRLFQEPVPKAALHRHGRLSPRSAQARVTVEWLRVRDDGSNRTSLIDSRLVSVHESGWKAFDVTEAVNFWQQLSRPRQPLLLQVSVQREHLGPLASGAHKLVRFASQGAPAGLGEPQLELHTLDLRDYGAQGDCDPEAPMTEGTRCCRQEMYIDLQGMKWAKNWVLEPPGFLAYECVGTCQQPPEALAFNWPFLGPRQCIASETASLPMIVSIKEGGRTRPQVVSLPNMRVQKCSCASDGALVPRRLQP
# Torsin-1A-interacting protein 1 (Homo sapiens), sequence (Q5JTV8 whole entry, looked up): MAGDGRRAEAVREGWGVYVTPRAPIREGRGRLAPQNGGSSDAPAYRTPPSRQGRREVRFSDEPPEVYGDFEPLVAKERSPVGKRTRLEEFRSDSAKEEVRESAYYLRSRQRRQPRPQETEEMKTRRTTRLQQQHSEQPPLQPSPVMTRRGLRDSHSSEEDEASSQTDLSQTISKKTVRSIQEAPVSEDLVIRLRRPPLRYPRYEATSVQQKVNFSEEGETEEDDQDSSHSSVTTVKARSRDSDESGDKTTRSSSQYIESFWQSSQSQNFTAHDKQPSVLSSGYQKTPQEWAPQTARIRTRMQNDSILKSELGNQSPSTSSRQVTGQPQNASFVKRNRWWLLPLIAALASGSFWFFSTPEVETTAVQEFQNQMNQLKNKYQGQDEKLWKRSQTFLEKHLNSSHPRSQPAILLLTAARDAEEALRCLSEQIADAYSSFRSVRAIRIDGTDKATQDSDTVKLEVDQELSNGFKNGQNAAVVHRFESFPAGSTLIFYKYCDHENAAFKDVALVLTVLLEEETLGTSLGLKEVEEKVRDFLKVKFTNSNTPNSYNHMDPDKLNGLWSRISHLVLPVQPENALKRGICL
Compound,composite z-score [1],z-score [2],composite z-score [3],composite z-score [4],composite z-score [5],composite z-score [6],composite z-score [7],composite z-score [8],composite z-score [9],composite z-score [10]
C=CC[C@@]1(C(=O)O)N=C(c2ccc(OCCCO)cc2)O[C@@H]1c1ccccc1N=[N+]=[N-],0.411,1.03,0.294,1.39,0.341,-0.0236,-0.181,1.24,1.02,1.77
CC(C)C[C@@H]1NC(=O)[C@H]2C[C@@H](C(=O)NCCCCCCNC(=O)CS)[C@@H](c3cccc(OCCO)c3)N2C1=O,1.41,-0.117,1.45,0.83,-0.587,-0.001,-0.282,-0.152,1.95,1.17
O=C1[C@]2(CO)C=C(Br)[C@@H](C[C@@H]2c2ccccc2)[C@@]12CO2,-0.728,-3.08,0.218,-0.567,-0.322,-0.0165,-0.221,-0.158,-0.563,-0.0487
COC(=O)[C@@]1(Cc2ccc(F)cc2)[C@H]2c3cc(C(=O)N4CCCC4)n(Cc4cccc5ccccc45)c3C[C@H]2CN1C(=O)c1ccccc1,1.37,-1.37,-0.201,1.23,0.0721,0.0859,0.111,1.36,1.84,1.07
[N-]=[N+]=Nc1ccccc1[C@@H]1OC(c2ccc(OCCCO)cc2)=N[C@]1(CCS(=O)(=O)c1ccccc1)C(=O)N1CCOCC1,1.03,2.34,0.647,1.74,0.764,0.16,0.326,0.939,1.42,2.84
CC(C)N1C(=O)[C@@]2(c3ccc([N+](=O)[O-])cc3)CC(=O)N(CC34CC5CC(CC(C5)C3)C4)[C@@H]2c2ccc(CO)cc21,-1.28,-1.21,-1.36,-0.251,0.134,-0.316,-0.208,0.705,-0.742,-0.12
COCC(=C=CC[C@@H](O)c1ccc(CO)o1)CCO,-0.494,-0.711,0.744,-0.699,-0.662,-0.124,-0.217,-0.387,2.23,-0.0933
CC(C)C[C@@H]1NC(=O)[C@H]2C[C@@H](C(=O)NCCCCCNC(=O)CS)[C@@H](c3cccc(OCCO)c3)N2C1=O,1.38,-0.265,1.25,0.193,-0.364,-0.194,-0.358,-0.0428,0.698,0.812
COC(=O)C[C@@H]1C[C@H](C)[C@]2(O1)C(=O)N(Cc1ccccc1)c1ccc(NC(C)=O)cc12,-0.654,-0.249,0.266,-0.595,-0.324,-0.311,-0.543,0.0034,0.458,-0.194
CC(C)C(=C=CC[C@H](O)c1ccccc1OCCO)C[C@H](O)c1ccccn1,0.143,-0.493,0.64,-0.227,-0.253,-0.0607,-0.2,0.381,0.94,1.38
O=C1O[C@H](c2ccccc2)[C@H](c2ccccc2)N2[C@H]1[C@@H](C(=O)O)[C@]1(C(=O)Nc3ccc(C#CC4(O)CCCCCC4)cc31)[C@H]2c1ccc(OCCO)cc1,1.5,-1.77,-0.418,1.89,0.475,0.0692,0.0048,0.0028,0.535,2.21
CCCCCCc1nc(CCCc2cc3c(c(CCCCCC)n2)[Si](C(C)C)(C(C)C)OC3)cc2c1[Si](C(C)C)(C(C)C)OC2,-0.893,-3.46,-0.116,-0.63,-0.0511,-0.1,0.214,-0.303,-0.386,-0.325
CC(C)N1C(=O)C[C@@](C(=O)NCc2ccccc2)(c2ccc([N+](=O)[O-])cc2)[C@H]1c1ccc(CO)cc1,1.37,-0.0323,-0.57,-0.47,-0.602,-0.0894,-0.13,-0.498,1.99,-0.148
C=C(COC)C(=O)CC[C@@H](OC(=O)c1cccnc1)c1ccc(CO)o1,0.369,-0.778,0.355,-0.0743,-0.116,-0.1,-0.0977,0.094,0.424,0.285
COCCOC(=O)N1C(=O)[C@@]2(c3cc(C#CCCO)ccc31)[C@H](C(=O)NC[C@H](O)c1ccccc1)[C@H]1C(=O)O[C@H](c3ccccc3)[C@H](c3ccccc3)N1[C@@H]2c1ccc(O)cc1,0.727,-0.485,-0.186,0.302,0.262,-0.0519,-0.416,-0.0784,1.11,0.476
